Results taken from PubChem BioAssay (Tox21).
Inconclusive results are not listed. Activity calls are given as the source filed them. Unless noted, calls follow the shape of the dose curve; as a rule, active = well fitted curve in the direction sought with a large enough effect in the repeat runs; inconclusive = weak or mixed curves; inactive = no such curve, though single readings can be large; an effect the other way counts as inactive or inconclusive.

Tests used:
[1] = qHTS RealTime-Glo MT Cell Viability Assay in HEK293 cells - 0 hour (AID 1224880); also: top concentration of the series differs between compounds; nearly all actives have a fitted effect of over 45% in size
In short: (§1)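 Measured as luminescence from the same continuously cultured HEK293 wells at successive time points (0, 8, 16, 24, 32, 40 h) after compound addition. Reagent present from seeding; dosing at 5 h; incubation 37 C.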

[2] = A CellTox Green Cytotoxicity Assay to monitor cytotoxicity in HepG2 cells - 0 hour (AID 1224882); also: nearly all actives have a fitted effect of over 35% in size
In short: (§2)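 Fluorescent DNA-binding dye, 600 HepG2 cells/well, 5 h preincubation then compound in DMSO; same plates read at 0–40 h, 37 C.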

[3] = A CellTox Green Cytotoxicity Assay to monitor cytotoxicity in HepG2 cells - 32 hour (AID 1224883); also: nearly all actives have a fitted effect of over 50% in size
In short: as §2

[4] = A CellTox Green Cytotoxicity Assay to monitor cytotoxicity in HEK293 cells - 8 hour (AID 1224884); also: nearly all actives have a fitted effect of over 35% in size
In short: (§3)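 Homogeneous no-lysis format: HEK293 cell suspension mixed with CellTox Green reagent, seeded, incubated 5 h at 37 C/5% CO2, then dosed by pintool with compound in DMSO.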

[5] = qHTS RealTime-Glo MT Cell Viability Assay in HepG2 cells - 16 hour (AID 1224885); also: nearly all actives have a fitted effect of over 50% in size
In short: (§4)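 Cell number in HepG2 cultures estimated from NanoLuc luminescence generated by metabolic reduction of a prosubstrate by living cells. The homogeneous, nonlytic format allowed repeated reads at 0, 8, 16, 24, 32 and 40 h of compound exposure.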

[6] = qHTS RealTime-Glo MT Cell Viability Assay in HEK293 cells - 24 hour (AID 1224886); also: top concentration of the series differs between compounds; nearly all actives have a fitted effect of over 50% in size
In short: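 Homogeneous bioluminescent viability format in HEK293 cells (600 cells/well). Following 5 h at 37 C/5% CO2, 23 nL compound was pintooled; the signal was measured repeatedly during 40 h incubation.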

[7] = qHTS RealTime-Glo MT Cell Viability Assay in HEK293 cells - 8 hour (AID 1224887); also: top concentration of the series differs between compounds; nearly all actives have a fitted effect of over 50% in size
In short: as §1

[8] = A CellTox Green Cytotoxicity Assay to monitor cytotoxicity in HEK293 cells - 16 hour (AID 1224888); also: nearly all actives have a fitted effect of over 35% in size
In short: as §3

[9] = qHTS RealTime-Glo MT Cell Viability Assay in HepG2 cells - 0 hour (AID 1224889); also: nearly all actives have a fitted effect of over 50% in size; also: potency is read from the fitted curve at half-maximal effect
In short: as §4

[10] = A CellTox Green Cytotoxicity Assay to monitor cytotoxicity in HepG2 cells - 8 hour (AID 1224890); also: nearly all actives have a fitted effect of over 45% in size
In short: as §2

[11] = qHTS assay to identify small molecule antagonists of the estrogen receptor alpha (ER-alpha) signaling pathway using the BG1 cell line in the presence of 0.1 nM 17-beta-estradiol - cell viability counter screen (AID 1259241); also: nearly all actives have a fitted effect of over 40% in size
In short: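 Cytotoxicity counter-screen: live-cell protease activity measured by fluorescence (30 min reagent step) in the same wells. Cells were VM7Luc4E2 with endogenous ER-alpha and ERE-driven luciferase, treated 22 hr at 37C alongside 0.1 nM 17beta-estradiol final.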

[12] = qHTS assay to identify small molecule antagonists of the androgen receptor (AR) signaling pathway using the MDA cell line in the presence of 0.5 nM R1881 - cell viability counter screen (AID 1259242); also: nearly all actives have a fitted effect of over 45% in size
In short: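 Human breast carcinoma MDA-kb2 cells, cultured without CO2, receive compounds alongside 0.5 nM (final) R1881 agonist. After 16 hr at 37C, viability is taken as live-cell protease signal.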

[13] = molecular target: Estrogen receptor (Homo sapiens) (UniProt P03372); assay: qHTS assay to identify small molecule antagonists of the estrogen receptor alpha (ER-alpha) signaling pathway using the BG1 cell line in the presence of 0.1 nM 17-beta-estradiol (AID 1259244); also: nearly all actives have a fitted effect of over 50% in size
In short: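 Seeding of stripped-serum-adapted VM7Luc4E2 cells, 24 h attachment, compound transfer, then 0.1 nM final 17beta-estradiol; after 22 h incubation, ONE-Glo reagent and luminescence reading.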

[14] = qHTS assay to identify small molecule HDAC inhibitors (AID 1259364); also: potency is read from the fitted curve at half-maximal effect;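 also: wild-type HCT-116 cells with endogenous class I/II HDAC activity; nearly all actives have a fitted effect of over 45% in size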; as to activity change, negative = inhibition: top concentration of the series differs between compounds
In short: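 After a 2 hr compound incubation (37C, 5% CO2), HCT-116 cells seeded at 1,500/well the day before received HDAC-Glo reagent; signal read as luminescence after 30 min at room temperature.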

[15] = qHTS assay to identify small molecule HDAC inhibitors - cell viability counter screen (AID 1259365)
In short: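 CellTiter-Glo luminescence (30 min, room temperature) reported viability after a 2 h compound exposure at 37 C. Cells: wild-type HCT-116, 1,500 per well, seeded the night before.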

[16] = qHTS assay to identify small molecule agonists of the sonic hedgehog signaling (Shh) pathway - cell viability counter screen (AID 1259366); also: nearly all actives have a fitted effect of over 50% in size; also: potency is read from the fitted curve at half-maximal effect
In short: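 Cytotoxicity counter screen: CellTiter-Fluor reagent added after 23 h compound exposure, then 1 h at 37C and fluorescence read. Cells were 3T3 Gli1-Luc, seeded 2,000 per well and dosed 4 h post-plating.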

[17] = qHTS assay to identify small molecule antagonists of the sonic hedgehog signaling (Shh) pathway - cell viability counter screen (AID 1259367); also: nearly all actives have a fitted effect of over 55% in size
In short: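 Cytotoxicity was assessed in parallel with Shh reporter activity by measuring live-cell protease fluorescence (CellTiter-Fluor) in NIH/3T3 cells stably carrying Gli1-Luc, treated with compound under conditioned medium stimulation for 23 hr plus 1 hr reagent incubation.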

[18] = A CellTox Green Cytotoxicity Assay to monitor cytotoxicity in HEK293 cells - 32 hour (AID 1224881); also: nearly all actives have a fitted effect of over 40% in size
In short: as §3

[19] = qHTS assay to identify small molecule phospholipidosis (PLD) inducers (AID 1259344; active = well fitted curve in the direction sought with a large enough effect; an effect the other way counts as inactive or inconclusive)
In short: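 Cells (HepG2, 900 per well) attach for 4 h, receive LipidTOX Red and compound together, incubate 24 h at 37 C, are fixed 30 min with paraformaldehyde/Hoechst, then imaged at one site per well.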

[20] = molecular target: Androgen receptor (Homo sapiens) (UniProt P10275); assay: qHTS assay to identify small molecule antagonists of the androgen receptor (AR) signaling pathway using the MDA cell line in the presence of 0.5 nM R1881 (AID 1259243); also: nearly all actives have a fitted effect of over 50% in size
In short: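 Cells: MDA-kb2 (MMTV-luc). Stimulus: 0.5 nM R1881. Time: 16 hr, 37C, no CO2. Detection: ONE-Glo luminescence after 30 min at RT.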
% is scaled to controls: 0 for no effect and ±100 for the full control effect.

Chain of Estrogen receptor (Homo sapiens) (P03372 whole entry, looked up): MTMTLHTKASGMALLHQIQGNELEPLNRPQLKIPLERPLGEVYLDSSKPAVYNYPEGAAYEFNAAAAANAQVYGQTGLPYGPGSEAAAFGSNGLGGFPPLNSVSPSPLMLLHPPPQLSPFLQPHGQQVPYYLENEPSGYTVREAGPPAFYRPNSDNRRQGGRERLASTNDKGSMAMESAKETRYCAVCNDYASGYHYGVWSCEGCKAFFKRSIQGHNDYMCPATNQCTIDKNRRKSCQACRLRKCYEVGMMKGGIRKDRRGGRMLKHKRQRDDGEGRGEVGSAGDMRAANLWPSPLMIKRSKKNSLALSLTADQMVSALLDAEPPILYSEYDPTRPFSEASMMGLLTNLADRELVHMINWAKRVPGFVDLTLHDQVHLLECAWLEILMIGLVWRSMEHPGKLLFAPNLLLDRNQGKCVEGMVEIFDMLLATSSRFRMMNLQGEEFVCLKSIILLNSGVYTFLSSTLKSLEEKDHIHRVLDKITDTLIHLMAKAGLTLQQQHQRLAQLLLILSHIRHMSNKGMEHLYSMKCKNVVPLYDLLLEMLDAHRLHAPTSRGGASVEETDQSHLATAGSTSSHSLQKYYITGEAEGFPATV
Chain of Androgen receptor (Homo sapiens) (P10275 whole entry, looked up): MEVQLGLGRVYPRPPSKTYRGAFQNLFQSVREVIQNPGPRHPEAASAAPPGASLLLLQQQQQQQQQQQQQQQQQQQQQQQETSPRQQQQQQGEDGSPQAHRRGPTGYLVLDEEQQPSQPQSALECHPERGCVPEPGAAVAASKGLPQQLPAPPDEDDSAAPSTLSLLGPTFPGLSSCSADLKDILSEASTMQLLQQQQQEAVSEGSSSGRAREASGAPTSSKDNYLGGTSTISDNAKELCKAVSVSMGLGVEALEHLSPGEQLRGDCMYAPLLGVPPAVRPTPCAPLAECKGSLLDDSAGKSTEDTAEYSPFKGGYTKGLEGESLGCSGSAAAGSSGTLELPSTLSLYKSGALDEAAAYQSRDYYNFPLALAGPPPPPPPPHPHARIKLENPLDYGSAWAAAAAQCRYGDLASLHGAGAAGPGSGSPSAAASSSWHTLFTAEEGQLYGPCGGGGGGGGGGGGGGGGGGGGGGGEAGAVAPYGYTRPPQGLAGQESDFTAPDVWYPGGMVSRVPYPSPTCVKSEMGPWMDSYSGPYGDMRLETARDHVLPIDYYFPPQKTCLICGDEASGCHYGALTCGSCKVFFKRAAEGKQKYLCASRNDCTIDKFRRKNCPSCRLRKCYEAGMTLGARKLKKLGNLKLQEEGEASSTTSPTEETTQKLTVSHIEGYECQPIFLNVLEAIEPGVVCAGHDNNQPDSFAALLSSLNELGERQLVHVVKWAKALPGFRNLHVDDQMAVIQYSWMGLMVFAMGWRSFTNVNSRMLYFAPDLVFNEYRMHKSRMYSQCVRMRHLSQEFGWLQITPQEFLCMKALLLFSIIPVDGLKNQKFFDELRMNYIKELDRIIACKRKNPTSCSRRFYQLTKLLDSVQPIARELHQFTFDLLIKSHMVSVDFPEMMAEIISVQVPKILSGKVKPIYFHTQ

O=C(O)Cc1cc(I)c(Oc2cc(I)c(O)c(I)c2)c(I)c1
inactive: outcome [1] | Potency [2] | Potency [3] | Potency [4] | outcome [5] | Potency [6] | Potency [7] | Potency [8] | Potency [9] | Potency [10] | outcome [11] | outcome [12] | outcome [13] | Potency [14] | outcome [15] | Potency [16] | outcome [17]

CCCCCCCCCCCCCCC
inactive: outcome [1] | Potency [18] | Potency [2] | Potency [4] | Potency [6] | Potency [7] | Potency [8] | Potency [9] | Potency [10] | outcome [11] | outcome [12] | Potency [14] | outcome [15] | Potency [16] | outcome [17]

CCN(CC)S(=O)(=O)c1ccc(C(=O)O)cc1
inactive: Potency [2] | Potency [3] | outcome [5] | Potency [9] | Potency [10] | outcome [11] | outcome [12] | outcome [13] | Potency [19] | Potency [14] | outcome [15] | Potency [16] | outcome [17]

CC(C)=CCC/C(C)=C/C(=O)O
inactive: outcome [1] | Potency [18] | Potency [2] | Potency [4] | Potency [6] | Potency [7] | Potency [8] | Potency [9] | Potency [10] | outcome [11] | outcome [12] | outcome [13] | Potency [14] | outcome [15] | Potency [16] | outcome [17]

CC(C)N1C(=O)c2ccccc2C1=O
inactive: outcome [1] | Potency [18] | Potency [2] | Potency [4] | outcome [5] | Potency [6] | Potency [7] | Potency [8] | Potency [9] | Potency [10] | outcome [11] | outcome [12] | Potency [16] | outcome [17]

C1CCCCCCCCCCC1
inactive: cytotoxicity increase [18] -37.3% [at 15.8 µM] | cytotoxicity [2] -1.21% [at 15.8 µM] | cytotoxicity increase [3] -10.5% [at 15.8 µM] | cytotoxicity increase [4] -28.5% [at 15.8 µM] | activity change, negative = cytotoxic [5] -3.94% [at 15.8 µM] | activity change [8] -33.7% [at 15.8 µM, hits give high values] | activity change, negative = cytotoxicity [9] -19.7% [at 15.8 µM] | cytotoxicity increase [10] -1.99% [at 15.8 µM] | activity change, negative = cytotoxicity [11] -5.47% [at 19 µM] | viability change, negative = cytotoxic [12] 10.4% [at 19 µM] | Potency [20] | activity change, negative = inhibition [13] -1.81% [at 19 µM] | activity change, negative = inhibition [14] 3.38% [at 19 µM] | activity change, negative = cytotoxicity [15] -1.94% [at 19 µM] | viability change, negative = cytotoxic [16] 0.953% [at 19 µM] | viability change, negative = cytotoxic [17] -0.0913% [at 19 µM]

[O-][N+](=Nc1ccccc1)c1ccccc1
inactive: outcome [1] | Potency [2] | Potency [3] | Potency [4] | outcome [5] | Potency [6] | Potency [7] | Potency [8] | Potency [9] | Potency [10] | outcome [11] | outcome [12] | outcome [13] | Potency [19] | outcome [15] | Potency [16] | outcome [17]
active: Potency [14] 9.69 µM

CCCCc1ccc2cccc(S(=O)(=O)O)c2c1
inactive: outcome [1] | Potency [18] | Potency [2] | Potency [4] | outcome [5] | Potency [6] | Potency [8] | Potency [9] | Potency [10] | outcome [11] | outcome [12] | Potency [20] | outcome [13] | Potency [14] | outcome [15] | Potency [16] | outcome [17]

COC(=O)C1=C(C)NC(C)=C(C(=O)OCC(C)=O)C1c1ccccc1[N+](=O)[O-] (stereo not drawn)
active: Potency [16] 26.6 µM
inactive: Potency [18] | Potency [2] | Potency [3] | Potency [4] | Potency [6] | Potency [8] | Potency [10] | outcome [11] | outcome [12] | outcome [13] | Potency [19] | Potency [14] | outcome [15]

CCCCCC[C@@H](CCC)C(=O)O
inactive: Potency [18] | Potency [2] | Potency [4] | outcome [5] | Potency [6] | Potency [7] | Potency [8] | Potency [9] | Potency [10] | outcome [11] | outcome [12] | outcome [13] | Potency [19] | outcome [15] | Potency [16] | outcome [17]

C/C=C1\C(=O)C[C@H]2[C@@H]3CCC4=CC(=O)CC[C@]4(C)[C@H]3CC[C@]12C
inactive: Potency [2] | Potency [3] | Potency [4] | outcome [5] | Potency [8] | Potency [10] | outcome [11] | outcome [12] | outcome [13] | outcome [15] | outcome [17]
active: Potency [9] 7.61 µM
